Structures are written as SMILES. Several values for one entry are separate records, joined by “and”; a condition that tells them apart may be missing. Equal values may be shown once. Results filed as inconclusive are left out. For part of these data: Potency and affinity values are given separately. Activity calls are given as the source filed them. Rule as the data show it, unless noted: active = inhibition above about 80%; inactive = the rest. Where a SMILES comes first, the peptide text is derived from it. [ ]: non-standard residue; d: D form. The star is where a group is joined. Sta = CC(C)C[C@H](N)[C@@H](O)CC(=O)O; Isovaleryl = CC(C)CC(=O)*

Experiment [1] in a line: growth inhibition, single agents and combos, LFS_MB_1R, cell-based, cisplatin or BGB combos, synergistic combos for chromothripsis tumors (AID 1671452).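 Also: cells exposed for 96 hours before readout.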 Conditions: LFS_MB_1R medulloblastoma cells, stronger effect = higher value.
The nature of experiment [2]: growth inhibition, single agents and combos, CRL2098, cell-based, BGB or cisplatin IC20 combos, synergistic combos for chromothripsis tumors (AID 1671454).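 Also: cells exposed for 96 h before readout; 0% = vehicle DMSO and 100% = killing by high DMSO.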 Conditions: CRL2098 osteosarcoma cells, drug combinations, stronger effect = higher value.
The nature of experiment [3]: growth inhibition, single agents and combos, HD-MB03, cell-based, BGB or cisplatin IC20 combos, synergistic combos for chromothripsis tumors (AID 1671455; in the data active = inhibition above about 83%;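 also: 0% = vehicle DMSO and 100% = high DMSO as cytotoxic control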). Conditions: HD-MB03 medulloblastoma cells, stronger effect = higher value.
A short description of experiment [4]: growth inhibition, single agents and combos, UWB1.289, cell-based, BGB or cisplatin combos, synergistic combos for chromothripsis tumors (AID 1671456).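 Also: cells exposed to compound for four days; 0% = vehicle DMSO and 100% = killing by high DMSO.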 The settings on record: UWB1.289 ovarian carcinoma cells, stronger effect = higher value.
The nature of experiment [5]: growth inhibition, single agents and combos, LFS_MB_2R, cell-based, cisplatin combos, synergistic combos for chromothripsis tumors (AID 1671457).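 Also: cells exposed to compound for four days before readout.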 The settings on record: LFS_MB_2R medulloblastoma cells, stronger effect = higher value.
Experiment [6] can be described thus: UWB1.289_BRCA1 ovarian cancer growth, cell-based, BGB or cisplatin combinations (AID 1671459). Conditions: UWB1.289 BRCA1 ovarian carcinoma, drug combinations, stronger effect = higher value.
The nature of experiment [7]: drug combination toxicity in non-malignant astrocytes – cell-based, BGB or cisplatin IC20 combos, cytotoxicity control for chromothriptic childhood tumor combination screen (AID 1671460).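 Also: cells exposed to compounds for 96 hours before viability readout; 0% = vehicle and 100% = killing control.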 The settings on record: Human astrocytes, viability inhibition, drug combinations, at 0.5 µM, stronger effect = higher value.
Experiment [8] can be described thus: chitosan synthesis blockers in C. neoformans – flow cytometry, Cibacron Brilliant Red staining (AID 1347148; call rule not given here;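 also: compound exposure lasted three days at 37 degrees C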). The settings on record: Cryptococcus neoformans chitosan, stronger effect = lower value; at 10 µM unless noted.
Experiment [9] is described as follows: blockers of polyQ-driven CASP3 activation – cell-based (AID 1583). The settings on record: polyglutamine-induced caspase-3 activation, cell assay; stronger effect = higher value;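 tested at 10 µM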.
Experiment [10] can be described thus: yeast 75Q aggregation reduction – 75Q-TubU reporter (AID 1593). Conditions: Yeast 75Q polyglutamine aggregation reporter.
A short description of experiment [11]: restoration of touch response, mutant HTT neurons – whole organism, C. elegans mechanosensory neurons, N-terminal huntingtin (AID 1599). Conditions: C. elegans polyQ-huntingtin mechanosensory neurons, stronger effect = higher value.
Experiment [12] is described as follows: blockers of cytochrome c efflux from mitochondria – biochemical, purified mitochondria (AID 1603).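 Also: mouse liver mitochondria challenged with calcium chloride; signal normalized to the plate average as 100%.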 Conditions: stronger effect = lower value.
Experiment [13] is described as follows: polyglutamine aggregate formation blockers (AID 1604). The settings on record: polyglutamine-induced protein aggregation inhibition assay; stronger effect = higher value; tested at 2.5 µM.
Experiment [14] in a line: glutamate transport activators, MN-1 cells, MN-1 cell line (AID 1612).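 Also: tested at 1 µM final; 0% = mean of DMSO vehicle wells on each plate; positive means more glutamate uptake than control and negative means less.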 The settings on record: MN-1 motor neuron cells, stronger effect = higher value.
A short description of experiment [15]: GFP-Q80 aggregate reduction, neuronal-like cells, cell-based, NGF-treated PC12, GFPQ80 (AID 1614).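 Also: lower means fewer inclusions and 0 means no inclusions at all.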 The settings on record: PC12 NGF-treated GFP-polyQ80 inclusion reduction.
The nature of experiment [16]: 75Q-TubH aggregate inhibition, S. cerevisiae, yeast (AID 1616). Conditions: S. cerevisiae 75Q-TubH polyglutamine aggregation suppression; stronger effect = higher value.
Experiment [17] concerns the target ATP-dependent translocase ABCB1 (Homo sapiens) (UniProt P08183). Briefly: P-glycoprotein substrate transport blockade – cell-based (AID 377; in the data active = fluorescence slope change above about 50%). Conditions: MDR1-expressing cells, fluorescent substrate accumulation slope; stronger effect = higher value; concentration not given here.
Experiment [18] is described as follows: signal quenchers or enhancers, Cy5 substrate/SSB – biochemical, NIH Clinical Collection, E. coli SSB, artefact control for HCV NS3 helicase inhibitor project (AID 743268; call rule not given here). The settings on record: Cy5-oligo bound E. coli SSB, fluorescence interference.
For experiment [19], the system named is Hepatitis C virus NS3 helicase. Briefly: blockers of NS3h binding to DNA – biochemical, fluorescence polarization, NIH Clinical Collection, primary screen (AID 743270; call rule not given here). The settings on record: NS3 helicase binding to Cy5-dT15 DNA, stronger effect = higher value, concentration not given here.
The target in experiment [20] is Single-stranded DNA-binding protein (Escherichia coli (strain K12)) (UniProt P0AGE0). Briefly: SSB-ssDNA binding inhibitors – biochemical, fluorescence polarization, NIH Clinical Collection, counter-screen for HCV NS3 helicase inhibitor project (AID 743271; in the data active = inhibition above about 28%). The settings on record: E. coli SSB-DNA binding, stronger effect = higher value, concentration not given here.
[21] abbreviates: measured here: combination with BGB IC40, at 0.05 µM.
[22] abbreviates: measured here: combination with cisplatin, at 0.5 µM.
The mark [23] stands for this setting: measured here: combination with cisplatin, at 5 µM.
The mark [24] stands for this setting: measured here: combination with BGB at IC20, at 0.5 µM.
The mark [25] stands for this setting: measured here: combination with cisplatin at IC20, at 0.5 µM.
[26] abbreviates: measured here: combo with BGB at IC20, at 0.5 µM.
[27] abbreviates: measured here: combo with cisplatin at IC20, at 0.5 µM.
[28] abbreviates: measured here: inhibition with BGB combination, at 0.05 µM.
[29] abbreviates: measured here: inhibition with cisplatin combination, at 0.05 µM.
Where [30] appears, read: BGB combination, concentration series, at 5 µM.
Where [31] appears, read: cisplatin combination, concentration series, at 5 µM.
[32] abbreviates: measured here: combo with BGB IC20.
The mark [33] stands for this setting: measured here: combo with cisplatin IC20.

Sequence of ATP-dependent translocase ABCB1 (Homo sapiens) (P08183 whole entry, looked up): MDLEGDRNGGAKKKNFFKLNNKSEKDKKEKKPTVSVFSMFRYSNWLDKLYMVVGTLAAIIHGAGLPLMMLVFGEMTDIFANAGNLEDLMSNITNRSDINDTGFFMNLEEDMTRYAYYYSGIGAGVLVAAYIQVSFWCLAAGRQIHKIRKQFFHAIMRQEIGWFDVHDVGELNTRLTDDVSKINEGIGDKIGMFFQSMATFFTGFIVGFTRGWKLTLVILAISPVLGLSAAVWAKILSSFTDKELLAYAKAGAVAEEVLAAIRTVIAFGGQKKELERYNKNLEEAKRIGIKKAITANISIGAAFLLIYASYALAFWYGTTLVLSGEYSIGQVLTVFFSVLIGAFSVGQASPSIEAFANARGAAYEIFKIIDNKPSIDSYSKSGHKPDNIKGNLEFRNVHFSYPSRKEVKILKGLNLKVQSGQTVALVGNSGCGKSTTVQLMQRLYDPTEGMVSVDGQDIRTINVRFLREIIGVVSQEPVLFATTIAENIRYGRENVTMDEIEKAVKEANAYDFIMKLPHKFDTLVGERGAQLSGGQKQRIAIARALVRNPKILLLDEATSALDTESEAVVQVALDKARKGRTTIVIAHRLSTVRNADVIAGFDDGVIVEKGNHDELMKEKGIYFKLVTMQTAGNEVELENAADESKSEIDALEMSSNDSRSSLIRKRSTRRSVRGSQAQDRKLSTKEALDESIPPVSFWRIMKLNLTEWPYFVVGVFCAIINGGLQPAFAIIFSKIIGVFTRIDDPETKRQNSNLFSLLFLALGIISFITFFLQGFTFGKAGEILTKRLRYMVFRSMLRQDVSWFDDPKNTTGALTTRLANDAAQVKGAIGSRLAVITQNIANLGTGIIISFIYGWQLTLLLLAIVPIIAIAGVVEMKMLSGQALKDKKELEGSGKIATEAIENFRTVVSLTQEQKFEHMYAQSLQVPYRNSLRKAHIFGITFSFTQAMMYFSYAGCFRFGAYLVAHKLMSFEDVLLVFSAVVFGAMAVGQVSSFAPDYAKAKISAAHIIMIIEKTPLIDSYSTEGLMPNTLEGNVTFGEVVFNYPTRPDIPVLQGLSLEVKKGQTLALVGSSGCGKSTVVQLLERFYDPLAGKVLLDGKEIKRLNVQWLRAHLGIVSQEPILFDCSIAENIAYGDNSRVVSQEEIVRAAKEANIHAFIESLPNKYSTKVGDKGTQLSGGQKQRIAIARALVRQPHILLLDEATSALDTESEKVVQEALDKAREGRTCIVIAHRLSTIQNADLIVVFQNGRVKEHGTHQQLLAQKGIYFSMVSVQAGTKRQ

For `Nc1ncn([C@H]2C[C@H](O)[C@@H](CO)O2)c(=O)n1`, the inhibition in [1] (at 0.5 µM) was -7.33% (inactive); in experiment [1] (setting [21]), -12.1%; in [1] (setting [22]), -1.56%; in experiment [1] (setting [23]), -10.1%; in experiment [2] (at 0.5 µM), -25.9% (inactive); in experiment [2] (setting [24]), -12.6%. The inhibition is -67.9% in experiment [2] (setting [25]); 30.9% (inactive) in experiment [3] (at 0.5 µM); 47.3% in [3] (setting [26]); 31.6% in experiment [3] (setting [27]); 16.5% (inactive) in experiment [4] (at 0.5 µM); 5.24% in experiment [4] (setting [28]). The inhibition is -1.44% in [4] (setting [29]); -4.56% (inactive) in experiment [5] (at 0.5 µM); -4.46% in experiment [5] (setting [22]); 0.176% in [5] (setting [23]); 32.1% in [6] (setting [30]); 25% (inactive) in experiment [6] (at 0.5 µM). In addition, the inhibition in experiment [6] (setting [31]) was 40.5%; in [7], 26.9% (inactive); in experiment [7] (setting [32]) it was 27.2%; in experiment [7] (setting [33]) it was 20.4%.
Turning to `CC1=C(/C=C/C(C)=C/C=C/C(C)=C/C(=O)Nc2ccc(O)cc2)C(C)(C)CCC1`, the fold fluorescence in experiment [8] was 6.05 (inactive).
For the compound `CC(C)=CCC/C(C)=C/CO`, the inhibition in experiment [9] was found to be 23.2%. In experiment [10], the score is 1.12. In [11], this compound had a rescue above control of 3.94. The cytochrome c release ratio in experiment [12] was found to be 1.17. In experiment [13], this compound displayed an inhibition of aggregation of 60.6%. In experiment [14], this compound came in with a glutamate uptake change of 5.29%. The compound further came in with an inclusion score in experiment [15] of 2. In [16], this compound returned an aggregation suppression score of 1.02.
For the compound `FC(F)(F)c1ccccc1-n1ccnc1`, in [8], the fold fluorescence is 8.97 [at 235.7 µM] (inactive).
Regarding `CC#C[C@]1(O)CC[C@H]2[C@@H]3CCC4=CC(=O)CCC4=C3[C@@H](c3ccc(N(C)C)cc3)C[C@@]21C`, the fluorescence slope change in [17] was 142% (active). In addition, the fluorescence ratio in [18] was 0.97 (inactive). The inhibition in [19] is 2.4% (inactive); in experiment [20], -1.18% (inactive).
In the case of `C[C@@H](CN1CC(=O)NC(=O)C1)N1CC(=O)NC(=O)C1`, the inhibition in experiment [1] (at 0.5 µM) is -13.2% (inactive); in experiment [1] (setting [21]), -25.5%; in [1] (setting [22]), -32.2%; in experiment [1] (setting [23]) it was -35.9%; in experiment [2] (at 0.5 µM), -49.6% (inactive); in experiment [2] (setting [24]), -22.2%. Also, the inhibition in experiment [2] (setting [25]) is -110%; in experiment [3] (at 0.5 µM) it was -16.4% (inactive); in experiment [3] (setting [26]) it was -23.7%; in [3] (setting [27]), -12.8%; in [4] (at 0.5 µM), -10.9% (inactive); in [4] (setting [28]), -2.15%. In addition, the inhibition is -21.4% in experiment [4] (setting [29]); -10.5% (inactive) in experiment [5] (at 0.5 µM); -11.4% in experiment [5] (setting [22]); -5.98% in [5] (setting [23]); -10.8% in [6] (setting [30]); -7.98% (inactive) in experiment [6] (at 0.5 µM). The inhibition in experiment [6] (setting [31]) was -4.24%; in experiment [7] it was 0.89% (inactive); in [7] (setting [32]) it was -5.32%; in experiment [7] (setting [33]), 12.3%.
With `CN(C)C/C=C(/c1ccc(Br)cc1)c1cccnc1`, the fluorescence slope change in experiment [17] was 159% (active).
For the compound `CCCCCOC(=O)Nc1nc(=O)n([C@@H]2O[C@H](C)[C@@H](O)[C@H]2O)cc1F`, the inhibition was -36.3% (inactive) and -17.9% (inactive) in experiment [1] (at 0.5 µM); -77.2% and -11.6% in experiment [1] (setting [21]); -36.7% and -43% in experiment [1] (setting [22]); -42.5% and -67.7% in experiment [1] (setting [23]); -110% (inactive) and -37.4% (inactive) in [2] (at 0.5 µM); -124% and -32.3% in experiment [2] (setting [24]). For the same compound, the inhibition in experiment [2] (setting [25]) is -103% and -72.6%; in experiment [3] (at 0.5 µM) it was -17.2% (inactive) and -2.76% (inactive); in [3] (setting [26]), -8.55% and -7.81%; in [3] (setting [27]), -34.6% and 2.4%; in experiment [4] (at 0.5 µM), -11.5% (inactive) and 9.77% (inactive); in experiment [4] (setting [28]) it was -37.1% and -7.89%. For the same compound, the inhibition was -5.98% and 11.7% in experiment [4] (setting [29]); -21.1% (inactive) and -14.8% (inactive) in [5] (at 0.5 µM); -19.7% and -16.3% in experiment [5] (setting [22]); -95.1% and -10.2% in experiment [5] (setting [23]); -26.2% and 5.45% in [6] (setting [30]); -11.8% (inactive) and 4.86% (inactive) in experiment [6] (at 0.5 µM). Further, the inhibition was -6.41% and 4.95% in [6] (setting [31]); -8.94% (inactive) and 6.03% (inactive) in experiment [7]; -11% and -1.61% in experiment [7] (setting [32]); -23.1% and 9.49% in experiment [7] (setting [33]).
Turning to `NS(=O)(=O)c1cc(Cl)c(Cl)c(S(N)(=O)=O)c1`, in experiment [17], the fluorescence slope change was 82.9% (active).
In the case of `CCCCCCCCCCCCCCCC(=O)NCCO`, the fold fluorescence in [8] is 4.46 (inactive).
With `CC(C)CC(=O)N[C@H](C(=O)N[C@H](C(=O)N[C@@H](CC(C)C)[C@@H](O)CC(=O)N[C@@H](C)C(=O)N[C@@H](CC(C)C)[C@@H](O)CC(=O)O)C(C)C)C(C)C` (Isovaleryl-VV[Sta]A[Sta]-OH), in [8], the fold fluorescence was 4.93 [at 72.9 µM] (inactive).

One may read the inhibition as the change of the read-out against control, counted positive when it falls.

These data come from PubChem BioAssay.
